Records with an inconclusive call do not appear. A call without a number means that no potency is given here. Active and inactive are the calls of the source. Calls follow the shape of the dose curve; as a rule, active = well fitted curve in the direction sought with a large enough effect; inconclusive = small, poorly fitted or top-dose-only effect, or another doubt; inactive = no such curve, though single readings can be large; an effect the other way counts as inactive or inconclusive.

The first assay in a line: Cellular Toxicity (caspase-3) Jurkat (AID 655).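 Also: cells exposed to compound for 16 h at 37 °C before reading.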 Also: potency is read from the fitted curve at half-maximal effect. To be noted: Jurkat caspase-3 activation, luminescence; caspase-3 activation: at 92.2 µM (top of the series), DMSO = 0%, tamoxifen = 100%. In short, it runs like this: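 Luminescent caspase-3/7 readout (aminoluciferin substrate cleavage) in human T-cell leukemia Jurkat cells after 16 hr compound exposure. Concentration-response normalized to DMSO and 100 uM tamoxifen; AC50 by standard Hill equation.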
`CN(C)c1ccc(C2(c3ccc(N(C)C)cc3)OC(=O)c3cc(N(C)C)ccc32)cc1`: the Potency entry is “inactive”.

For the compound `CO[C@H]1/C=C/O[C@@]2(C)Oc3c(C)c(O)c4c(O)c(c5c(c4c3C2=O)NC2(CCN(CC(C)C)CC2)N=5)=NC(=O)/C(C)=C\C=C\[C@H](C)[C@H](O)[C@@H](C)[C@@H](O)[C@@H](C)[C@H](OC(C)=O)[C@@H]1C`, the Potency entry is “inactive”.

With `O=C(OCC(COC(=O)c1ccccc1)(COC(=O)c1ccccc1)COC(=O)c1ccccc1)c1ccccc1`, the Potency result was “inactive”.

Regarding `ClC1=C(Cl)C(Cl)(Cl)C(Cl)=C1Cl`, the Potency is 0.316 µM (active).

As to `CC(=O)Nc1ccc(C(=O)CCl)cc1`, the Potency result was “inactive”.

On to `CC/C(=C(\c1ccccc1)c1ccc(OCCN(C)C)cc1)c1ccc(O)cc1`, for which the Potency is 31.6 µM (active).

Regarding `Nc1ccc2cc3ccccc3cc2c1`, the Potency result is “inactive”.

For the compound `c1ccc2c(c1)-c1cccc3c1c-2cc1ccccc13`, the Potency entry was “inactive”.

As for `O=C=Nc1ccc(Cc2ccc(N=C=O)cc2)cc1`, the Potency result is “inactive”.

In the case of `O=[N+]([O-])c1cc([N+](=O)[O-])c2ccc(S(=O)(=O)O)cc2c1O`, the Potency entry was “inactive”.

For the compound `CCC(C)Nc1ccc(NC(C)CC)cc1` (configuration not stated), the Potency entry is “inactive”.

For the compound `O=C1OC2(c3cc(Br)c(O)c(Br)c3Oc3c2cc(Br)c(O)c3Br)c2c(Cl)c(Cl)c(Cl)c(Cl)c21`, the Potency result was “inactive”.

Turning to `Oc1ccc2cc(SSc3ccc4cc(O)ccc4c3)ccc2c1`, the Potency entry was “inactive”.

With `c1ccc2c(c1)ccc1cc3c(ccc4ccccc43)cc12`, the Potency result was “inactive”.

`C/C=C1\C(=O)C[C@H]2[C@@H]3CCC4=CC(=O)CC[C@]4(C)[C@H]3CC[C@]12C`: the Potency entry was “inactive”.

`C=C(C)c1ccccc1`: the Potency entry was “inactive”.

As for `Cc1ccc(S(=O)(=O)Oc2ccc(N=Nc3ccc(-c4ccc(N=Nc5c(O)ccc6cc(S(=O)(=O)O)cc(S(=O)(=O)O)c56)c(C)c4)cc3C)cc2)cc1`, the Potency result was “inactive”.

A further assay in a line: Cellular Toxicity (caspase-3) BJ (AID 658). Also: potency is read from the fitted curve at half-maximal effect.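 As to caspase-3 activation: cells exposed to compound for 16 hours.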 To be noted: BJ fibroblasts, luminescence; Potency: caspase-3 activation; series mostly up to 91.7 µM. An outline of the steps:
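Caspase-Glo 3/7 luminescence, read 1 hr after reagent at room temperature, in normal BJ fibroblasts exposed 16 hours at 37 °C. AC50 values from Hill-equation concentration-response, scaled between DMSO basal and 10 uM staurosporine as 100%.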
For `Cc1cc(Nc2ccc(O)cc2)ccc1N`, the Potency entry is “inactive”.

As to `CN(C)c1ccc(C2(c3ccc(N(C)C)cc3)OC(=O)c3cc(N(C)C)ccc32)cc1`, the Potency entry is “inactive”.

For the compound `CO[C@H]1/C=C/O[C@@]2(C)Oc3c(C)c(O)c4c(O)c(c5c(c4c3C2=O)NC2(CCN(CC(C)C)CC2)N=5)=NC(=O)/C(C)=C\C=C\[C@H](C)[C@H](O)[C@@H](C)[C@@H](O)[C@@H](C)[C@H](OC(C)=O)[C@@H]1C`, the Potency entry was “inactive”.

`O=C(OCC(COC(=O)c1ccccc1)(COC(=O)c1ccccc1)COC(=O)c1ccccc1)c1ccccc1`: the Potency entry was “inactive”.

In the case of `ClC1=C(Cl)C(Cl)(Cl)C(Cl)=C1Cl`, the Potency is 3.98 µM (active).

As to `CC(=O)Nc1ccc(C(=O)CCl)cc1`, the Potency entry was “inactive”.

`Nc1ccc2cc3ccccc3cc2c1`: the Potency entry was “inactive”.

Take `c1ccc2c(c1)-c1cccc3c1c-2cc1ccccc13`: the Potency result was “inactive”.

With `O=C=Nc1ccc(Cc2ccc(N=C=O)cc2)cc1`, the Potency result was “inactive”.

Turning to `O=[N+]([O-])c1cc([N+](=O)[O-])c2ccc(S(=O)(=O)O)cc2c1O`, the Potency result was “inactive”.

`CCC(C)Nc1ccc(NC(C)CC)cc1` (configuration not stated): the Potency result was “inactive”.

For the compound `CNc1ccc(O)cc1`, the Potency entry is “inactive”.

As for `O=C1OC2(c3cc(Br)c(O)c(Br)c3Oc3c2cc(Br)c(O)c3Br)c2c(Cl)c(Cl)c(Cl)c(Cl)c21`, the Potency entry was “inactive”.

Turning to `Oc1ccc2cc(SSc3ccc4cc(O)ccc4c3)ccc2c1`, the Potency entry was “inactive”.

Take `c1ccc2c(c1)ccc1cc3c(ccc4ccccc43)cc12`: the Potency entry was “inactive”.

Regarding `C/C=C1\C(=O)C[C@H]2[C@@H]3CCC4=CC(=O)CC[C@]4(C)[C@H]3CC[C@]12C`, the Potency entry was “inactive”.

Take `C=C(C)c1ccccc1`: the Potency entry was “inactive”.

For `O=C1OC(O)C(C(Cl)Cl)=C1Cl` (configuration not stated), the Potency entry was “inactive”.

With `Cc1ccc(S(=O)(=O)Oc2ccc(N=Nc3ccc(-c4ccc(N=Nc5c(O)ccc6cc(S(=O)(=O)O)cc(S(=O)(=O)O)c56)c(C)c4)cc3C)cc2)cc1`, the Potency result is “inactive”.

The next assay can be described thus: Cellular Toxicity (caspase-3) Mesangial (AID 660).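 Also: combined caspase 3 and 7 activity read by Caspase-Glo luminescence; cells exposed to compound for 16 h before the caspase read.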 The note with it: mesangial cells, normalized: DMSO 0%, 100 µM tamoxifen 100%; at 91.7 µM (top of the series). In short, it runs like this:
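Seed cells derived from normal human renal glomeruli, incubate 5 h, add compounds across concentrations and incubate 16 h at 37 °C. Caspase 3/7 activation is then quantified by luciferase light, with AC50 derived by Hill modeling.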
With `Cc1cc(Nc2ccc(O)cc2)ccc1N`, the caspase-3 activation was 23.2% (inactive).

For the compound `CN(C)c1ccc(C2(c3ccc(N(C)C)cc3)OC(=O)c3cc(N(C)C)ccc32)cc1`, the caspase-3 activation was 0.256% (inactive).

On to `CO[C@H]1/C=C/O[C@@]2(C)Oc3c(C)c(O)c4c(O)c(c5c(c4c3C2=O)NC2(CCN(CC(C)C)CC2)N=5)=NC(=O)/C(C)=C\C=C\[C@H](C)[C@H](O)[C@@H](C)[C@@H](O)[C@@H](C)[C@H](OC(C)=O)[C@@H]1C`, for which the caspase-3 activation is 0.833% (inactive).

With `O=C(OCC(COC(=O)c1ccccc1)(COC(=O)c1ccccc1)COC(=O)c1ccccc1)c1ccccc1`, the caspase-3 activation was -0.308% (inactive).

Regarding `ClC1=C(Cl)C(Cl)(Cl)C(Cl)=C1Cl`, the caspase-3 activation is 0.653% (inactive).

Consider `CC(=O)Nc1ccc(C(=O)CCl)cc1`, for which the caspase-3 activation is -4.19% (inactive).

As to `CC/C(=C(\c1ccccc1)c1ccc(OCCN(C)C)cc1)c1ccc(O)cc1`, the caspase-3 activation was -2.42% (inactive).

Consider `Nc1ccc2cc3ccccc3cc2c1`, for which the caspase-3 activation is -0.235% (inactive).

As for `c1ccc2c(c1)-c1cccc3c1c-2cc1ccccc13`, the caspase-3 activation was -0.695% (inactive).

As to `O=C=Nc1ccc(Cc2ccc(N=C=O)cc2)cc1`, the caspase-3 activation is -0.349% (inactive).

Turning to `O=[N+]([O-])c1cc([N+](=O)[O-])c2ccc(S(=O)(=O)O)cc2c1O`, the caspase-3 activation is 1.36% (inactive).

As to `Cc1cc(O)c(C(C)(C)C)cc1Sc1cc(C(C)(C)C)c(O)cc1C`, the caspase-3 activation is 140% (active).

As for `CCC(C)Nc1ccc(NC(C)CC)cc1` (configuration not stated), the caspase-3 activation is -4.04% (inactive).

For `CNc1ccc(O)cc1`, the caspase-3 activation is -3.33% (inactive).

As to `C=CC(=O)OCCOCCOC(=O)C=C`, the caspase-3 activation was 0.177% (inactive).

In the case of `O=C1OC2(c3cc(Br)c(O)c(Br)c3Oc3c2cc(Br)c(O)c3Br)c2c(Cl)c(Cl)c(Cl)c(Cl)c21`, the caspase-3 activation is -1.97% (inactive).

As for `Oc1ccc2cc(SSc3ccc4cc(O)ccc4c3)ccc2c1`, the caspase-3 activation was -1.21% (inactive).

For the compound `c1ccc2c(c1)ccc1cc3c(ccc4ccccc43)cc12`, the caspase-3 activation was 0.415% (inactive).

On to `C/C=C1\C(=O)C[C@H]2[C@@H]3CCC4=CC(=O)CC[C@]4(C)[C@H]3CC[C@]12C`, for which the caspase-3 activation was 1.02% (inactive).

Regarding `C=C(C)c1ccccc1`, the caspase-3 activation is 0.545% (inactive).

For `Cc1ccc(S(=O)(=O)Oc2ccc(N=Nc3ccc(-c4ccc(N=Nc5c(O)ccc6cc(S(=O)(=O)O)cc(S(=O)(=O)O)c56)c(C)c4)cc3C)cc2)cc1`, the caspase-3 activation is -0.709% (inactive).
